Test results: PubChem BioAssay (NCATS)
Records with an inconclusive call do not appear. Unless noted, calls come from the whole dose curve; as a rule, active = well fitted curve in either direction with a large enough effect (not every such curve was filed as active); inconclusive = small, poorly fitted or top-dose-only effect, or another doubt; inactive = flat fitted curve, though single readings scatter.

Key:
[1] = AP1 Signaling Pathway (AID 357); conditions: ME-180 AP-1-bla reporter, EGF-induced, beta-lactamase ratio, 5 h; at 17.2 µM (top of the series) unless noted;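 note: ME-180 reporter cells stimulated with EGF at its EC50 level; % is set by controls: 0 for no effect and ±100 for the full control effect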
Procedure, shortened: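 In this screen, ME-180 cells in Opti-MEM with 0.5% dialyzed FBS received EC50 EGF and compound titrations for 5 h. AP-1 reporter beta-lactamase was detected via CCF4 ratio, giving AC50 for positive and negative modulators.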

[2] = NFAT Signaling Pathway (AID 444); conditions: Jurkat NFAT-bla M1, carbachol, beta-lactamase ratio, 5 h; at 17.2 µM (top of the series) unless noted;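 note: carbachol stimulus at about its EC50 of 1 µM final; % is set by controls: 0 for no effect and ±100 for the full control effect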
Procedure, shortened: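 Read-out: CCF4 FRET ratio (460 nm/530 nm) after 1 h RT dye loading, used for %activity and AC50 from titration series. Cells: Jurkat NFAT-β-lactamase/M1 line, treated with compound plus 1 uM carbachol for 5 h, 37 °C.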

[3] = Stat Signaling Pathway (AID 446); conditions: ME-180 SIE beta-lactamase reporter, IL-6 stimulated, 5 h; at 17.2 µM (top of the series) unless noted;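 note: ME-180 cervical cancer cells given 40 pM IL-6 alongside compound; SIE-controlled beta-lactamase reporter measured as 460/530 nm FRET emission ratio; % is set by controls: 0 for no effect and ±100 for the full control effect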
Procedure, shortened: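 ME-180 cells carrying a SIE-driven beta-lactamase reporter are stimulated with 40 pM IL-6 for 5 h at 37C in the presence of compound. The 460/530 nm FRET substrate ratio is read after 2.5 h at RT. Data are normalised to 300 pM IL-6 and to 125 nM JAK inhibitor controls.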

[4] = target: Glucocorticoid receptor (Homo sapiens) (UniProt P04150); test: GR-GFP Redistribution (AID 450;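 active = compounds whose dose series gives a full or clear partial fitted curve of increased nuclear translocation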; note: potency is the fitted concentration of half-maximal effect); conditions: U2OS GR-GFP nuclear translocation, laser cytometry, 2 h; series mostly up to 20.6 µM
Chain of Glucocorticoid receptor (Homo sapiens) (P04150 whole entry, looked up): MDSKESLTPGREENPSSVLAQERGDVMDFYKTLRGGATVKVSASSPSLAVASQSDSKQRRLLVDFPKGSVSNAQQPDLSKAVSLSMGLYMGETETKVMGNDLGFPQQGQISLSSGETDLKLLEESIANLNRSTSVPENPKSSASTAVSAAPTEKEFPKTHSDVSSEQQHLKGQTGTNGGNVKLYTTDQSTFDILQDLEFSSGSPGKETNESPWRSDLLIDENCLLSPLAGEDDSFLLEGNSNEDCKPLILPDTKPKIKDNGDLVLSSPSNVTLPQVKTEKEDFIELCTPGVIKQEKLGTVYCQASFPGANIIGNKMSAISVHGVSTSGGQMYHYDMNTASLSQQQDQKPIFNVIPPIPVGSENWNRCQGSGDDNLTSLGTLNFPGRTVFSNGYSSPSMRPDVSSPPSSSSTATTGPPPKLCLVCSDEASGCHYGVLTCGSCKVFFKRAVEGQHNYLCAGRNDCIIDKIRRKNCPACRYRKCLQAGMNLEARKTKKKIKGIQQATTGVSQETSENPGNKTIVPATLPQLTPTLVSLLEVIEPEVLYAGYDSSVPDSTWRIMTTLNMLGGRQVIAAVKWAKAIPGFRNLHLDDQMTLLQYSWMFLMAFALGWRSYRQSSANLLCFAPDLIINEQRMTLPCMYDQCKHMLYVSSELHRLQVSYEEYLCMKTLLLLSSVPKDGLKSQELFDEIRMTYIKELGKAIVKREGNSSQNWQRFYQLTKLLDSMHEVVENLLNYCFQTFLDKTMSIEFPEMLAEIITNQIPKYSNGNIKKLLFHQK

CCOC(=O)NC1(C(F)(F)F)C(=O)NC(C)=C1C#N (stereo unspecified)
inactive: activity change, negative = inhibition [1] 26.2% | activity change, negative = inhibition [2] -4.71% | activity, negative = inhibition [3] 1.98% | Potency [4] > 20.6 µM

CCCCOc1ccccc1C(=O)NCCCC(=O)O
inactive: activity change, negative = inhibition [1] -11.8% | activity change, negative = inhibition [2] -5.11% | activity, negative = inhibition [3] 8.07% | Potency [4] > 20.6 µM

O=C1[C@@H]2[C@H](C(=O)N1O)[C@H]1C=C[C@@H]2C1
inactive: activity change, negative = inhibition [1] 5.39% | activity change, negative = inhibition [2] -15.3% | activity, negative = inhibition [3] 10.4% | Potency [4] > 20.6 µM

O=C(Nc1nc(=O)c2ccccc2s1)c1ccccc1
inactive: activity change, negative = inhibition [1] -10.8% | activity change, negative = inhibition [2] -15.9% | activity, negative = inhibition [3] -3.03% | Potency [4] > 20.6 µM

CCN(CC)CCCN1C(=O)C(=O)/C(=C(/O)c2ccc(OC)cc2)C1c1ccco1 (stereo unspecified)
inactive: activity change, negative = inhibition [1] 9.88% | activity change, negative = inhibition [2] -12.1% | activity, negative = inhibition [3] 10.8% | Potency [4] > 20.6 µM

CCC(=O)Nc1cc(-c2nn(C)c(=O)c3ccccc23)ccc1N1CCCCC1
inactive: activity change, negative = inhibition [1] -16.8% | activity change, negative = inhibition [2] -13.8% | activity, negative = inhibition [3] -6.35% | Potency [4] > 20.6 µM

N#Cc1ccc(-c2cccnc2)nc1SCC(=O)Nc1sc2c(c1C#N)CCC2
inactive: activity change, negative = inhibition [1] -1.23% | activity change, negative = inhibition [2] -7.12% | activity, negative = inhibition [3] -7.78% | Potency [4] > 20.6 µM

O=C(O)C1CSC(CCc2ccccc2)N1 (stereo unspecified)
inactive: activity change, negative = inhibition [1] 19.9% | activity change, negative = inhibition [2] -1.74% | activity, negative = inhibition [3] 27% | Potency [4] > 20.6 µM

COc1cccc(N2C(=O)C(O)=C(C(C)=O)C2c2ccc(OC)c(OC)c2)c1 (stereo unspecified)
inactive: activity change, negative = inhibition [1] -12.6% | activity change, negative = inhibition [2] 9.05% | activity, negative = inhibition [3] 0.326% | Potency [4] > 20.6 µM

CC(C)c1ccc(O)c(N)c1
inactive: activity change, negative = inhibition [1] -2.33% | activity change, negative = inhibition [2] 12.3% | activity, negative = inhibition [3] 2.34% | Potency [4] > 20.6 µM

Cc1sccc1C1C(C#N)=C(N)SC(N)=C1C#N
inactive: activity change, negative = inhibition [1] -12.4% | activity change, negative = inhibition [2] 15% | activity, negative = inhibition [3] -25.4% | Potency [4] > 20.6 µM

O=C(CNC1=NCCC1)c1ccc2c(c1)OCCO2
inactive: activity change, negative = inhibition [1] 5.51% | activity change, negative = inhibition [2] -10.1% | activity, negative = inhibition [3] -3.23% | Potency [4] > 20.6 µM

Oc1c(C=NCc2ccncc2)sc2ccccc12
inactive: activity change, negative = inhibition [1] -15.7% | activity change, negative = inhibition [2] -6.22% | activity, negative = inhibition [3] -1.25% | Potency [4] > 20.6 µM

Cn1c(NCCN2CCCCC2)cc(=O)n(C)c1=O
inactive: activity change, negative = inhibition [1] 6.19% | activity change, negative = inhibition [2] -24.7% | activity, negative = inhibition [3] 9.99% | Potency [4] > 20.6 µM

O=C(O)c1cc2sccc2s1
inactive: activity change, negative = inhibition [1] -0.721% | activity change, negative = inhibition [2] -6.24% | activity, negative = inhibition [3] 2.27% | Potency [4] > 20.6 µM

O=C1c2ccccc2S(=O)(=O)N1CC(O)COc1ccc(Cl)cc1 (stereo unspecified)
inactive: activity change, negative = inhibition [1] -4.25% | activity change, negative = inhibition [2] -2.04% | activity, negative = inhibition [3] -1.8% | Potency [4] > 20.6 µM

COC(=O)Sc1nc(N2CCOCC2)c2c(c1C#N)CC(C)(C)OC2
inactive: activity change, negative = inhibition [1] -17.4% | activity change, negative = inhibition [2] -7.69% | activity, negative = inhibition [3] -18.3% | Potency [4] > 20.6 µM

Cn1c(SCC(=O)NCc2ccccc2)nc2ccccc21
inactive: activity change, negative = inhibition [1] -0.959% | activity change, negative = inhibition [2] 1.73% | activity, negative = inhibition [3] 4.04% | Potency [4] > 20.6 µM

CC(O)Cn1ccccc1=N (stereo unspecified)
inactive: activity change, negative = inhibition [1] -4.75% | activity change, negative = inhibition [2] 25.6% | activity, negative = inhibition [3] 3.45% | Potency [4] > 20.6 µM

CCOC(=O)c1c(C)n(C)c2ccc(OC)c(NC(=O)CN3CCN(Cc4ccccc4)CC3)c12
inactive: activity change, negative = inhibition [1] -11% | activity change, negative = inhibition [2] -8.48% | activity, negative = inhibition [3] -7.51% | Potency [4] > 20.6 µM

CCOc1cccc(-c2nnc3sc(COc4ccccc4)nn23)c1
inactive: activity change, negative = inhibition [1] -3.24% | activity change, negative = inhibition [2] 9.41% | activity, negative = inhibition [3] -10.6% | Potency [4] > 20.6 µM

Cn1c(=O)c2c3c(sc2n2c(SCC(N)=O)nnc12)CC(C(C)(C)C)CC3 (stereo unspecified)
inactive: activity change, negative = inhibition [1] -9.72% | activity change, negative = inhibition [2] 19.6% | activity, negative = inhibition [3] 14% | Potency [4] > 20.6 µM

C/C(=N\O)C(=O)NCCCn1ccnc1
inactive: activity change, negative = inhibition [1] 16.3% | activity change, negative = inhibition [2] 1.22% | activity, negative = inhibition [3] 16.8% | Potency [4] > 20.6 µM

Cn1ncc(N=Cc2ccccc2O)c1C(=O)N1CCOCC1
inactive: activity change, negative = inhibition [1] 2.72% | activity change, negative = inhibition [2] -6.4% | activity, negative = inhibition [3] -4.13% | Potency [4] > 20.6 µM

Cc1cc(=O)n2[nH]c(N3C(=O)CCC3=O)nc2n1
inactive: activity change, negative = inhibition [1] 5.03% | activity change, negative = inhibition [2] -4.69% | activity, negative = inhibition [3] 11.6% | Potency [4] > 20.6 µM

COc1cccc(NC(=O)CSC2=C(C#N)C(c3ccco3)C3=C(CCCC3=O)N2)c1 (stereo unspecified)
inactive: activity change, negative = inhibition [1] -18.7% | activity change, negative = inhibition [2] -16% | activity, negative = inhibition [3] -7.07% | Potency [4] > 20.6 µM

CCOc1ccc2nc(SCC(=O)Nc3ncccn3)[nH]c2c1
inactive: activity change, negative = inhibition [1] -9.31% | activity change, negative = inhibition [2] 0.119% | activity, negative = inhibition [3] -2.35% | Potency [4] > 20.6 µM

O=C(c1cccc(Cl)c1)N1CCN(C(=O)c2ccccc2F)CC1
inactive: activity change, negative = inhibition [1] -14.3% | activity change, negative = inhibition [2] 0.199% | activity, negative = inhibition [3] -11.1% | Potency [4] > 20.6 µM

COC(=O)c1ccc(CSc2nc(N3CCOCC3)c3c(c2C#N)CC(C)(C)OC3)o1
inactive: activity change, negative = inhibition [1] -9.04% | activity change, negative = inhibition [2] -8.92% | activity, negative = inhibition [3] 20% | Potency [4] > 20.6 µM
